This is a sample that favours compounds with a hit; in the whole collection about 6.8% have one here.
Pf Dd2 inh: P. falciparum Dd2 growth inhibition; SYBR Green, 72 h; active compounds read low; activity change, % at 10 µM; actives 2.3% (n = 94,000); AID 1159554; in the data active = activity change below about -80%; inconclusive = no clear call, values can overlap the other calls
T cruzi growth: T. cruzi proliferation inhibition; actives 5.9% (n = 77,000); AID 624255; inhibition, % at 8.34 µM; T. cruzi beta-gal in NIH3T3, GalScreen luminescence, 90 h;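 active = mean inhibition above about 93%, with at least 55% of replicates each passing it, limit read from the data, passing the limit was not always enough; inconclusive = only one of those two conditions holds; inactive = neither condition holds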
C diff growth: inhibitors of Clostridium difficile growth; Clostridium difficile clinical isolate growth, OD600, 24 h; active compounds read low; growth activity, negative = inhibition, % at 16 µg/mL (by protocol); actives 0.25% (n = 86,000);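 active = mean growth activity at or below -80% and every replicate also at or below -80%; inconclusive = mean at or below -80% but some replicate above -80%; inactive = mean growth activity above -80%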
Hits are given with their value; n = inactive; u = inconclusive; x = not tested or not shown; ! = a repeat was not active.

SMILES | Pf Dd2 inh | T cruzi growth | C diff growth
CO[C@@H]1CN(C)C(=O)c2ccc(NC(=O)Nc3cccc(Cl)c3)cc2OC[C@@H](C)NC[C@H]1C | -84 | n | x
C[C@@H]1CN([C@@H](C)CO)S(=O)(=O)c2ccc(C#C[C@@H](C)O)cc2O[C@@H]1CN(C)Cc1ccncc1 | n | n | n
C[C@@H]1CN([C@@H](C)CO)C(=O)c2cc(NC(=O)c3ccncc3)ccc2O[C@H]1CN(C)Cc1ccncc1 | n | n | n
N#Cc1ccc(-c2ccc(C3[C@@H]4CN(Cc5ccccc5F)C[C@H]3N4)cc2)cc1 (stereo partly specified) | -88.6! | x | n
NCC[C@H]1CC[C@H](NC(=O)C2CC2)[C@H](CO)O1 | n | x | n
Cc1ccc(S(=O)(=O)Nc2ccc3c(c2)C(=O)N([C@@H](C)CO)C[C@H](C)[C@@H](CN(C)C(=O)Nc2ccc(C(F)(F)F)cc2)OCCCC[C@H](C)O3)cc1 | -82 | n | n
C/C=C/c1ccc([C@@H]2[C@H](CO)N(CC3CC3)C23CN(C(=O)c2ccc4c(c2)OCO4)C3)cc1 | -83 | x | n
CC(C)NC(=O)Nc1ccc2c(c1)C(=O)N([C@H](C)CO)C[C@H](C)[C@H](CN(C)C(=O)Nc1cccc3ccccc13)OCCCC[C@@H](C)O2 | n | n | n
COc1ccc(CN(C)C[C@@H]2Oc3ccc(NS(=O)(=O)c4ccc(C)cc4)cc3C(=O)N([C@@H](C)CO)C[C@H]2C)cc1 | n | n | n
CO[C@@H]1CN(C)C(=O)c2cc(NC(=O)Nc3ccccc3F)ccc2OC[C@H](C)N(Cc2ccccc2C(=O)O)C[C@@H]1C | n | x | x
O=C(CN1CCOCC1)N1CCCCN2[C@@H](CO)[C@H](c3ccc(C#Cc4ccccc4)cc3)[C@@H]2C1 | n | n | n
COc1ccc(S(=O)(=O)N(C)C[C@@H]2OCCCC[C@H](C)Oc3ccc(NC(=O)Cc4ccccc4)cc3C(=O)N([C@H](C)CO)C[C@H]2C)cc1 | -84 | n | n
CO[C@@H]1CN(C)C(=O)c2cc(NS(=O)(=O)c3ccccc3)ccc2OC[C@@H](C)N(C(=O)NC(C)C)C[C@H]1C | n | n | x
C[C@H](CO)N1C[C@H](C)[C@@H](CN(C)C(=O)c2ccccc2)Oc2cc(C3=CCCC3)ccc2S1(=O)=O | n | n | n
Cc1ccccc1S(=O)(=O)N1CCCCN2[C@H](CO)[C@H](c3ccc(C#CCN(C)C)cc3)[C@@H]2C1 | n | n | n
COc1ccc(S(=O)(=O)N(C)C[C@@H]2OCCCC[C@H](C)Oc3ccc(NC(=O)Cc4ccccc4)cc3C(=O)N([C@@H](C)CO)C[C@@H]2C)cc1 | -83 | n | n
CO[C@@H]1CN(C)C(=O)c2cc(NC(=O)c3cc(C)on3)ccc2OC[C@@H](C)N(S(=O)(=O)c2cccc(C)c2)C[C@H]1C | n | n | x
O=C(C[C@@H]1CC[C@H](NC(=O)Cc2ccccn2)[C@H](CO)O1)NCCc1ccccc1 | x | x | n
CN(C)CC#Cc1ccc([C@H]2[C@@H](CO)N3C(=O)CN(C(=O)c4cccnc4)C[C@H]23)cc1 | n | x | n
COc1ccccc1CN1C[C@@H]2N[C@H](C1)C2c1ccc(-c2ccc(C#N)cc2)cc1 (stereo partly specified) | -82.4! | x | n
CCNC(=O)C[C@@H]1CC[C@@H]2[C@H](COc3ccc(NC(=O)Nc4ccccc4OC)cc3C(=O)N2C)O1 | n | n | n
CN1c2ccc(C3=CCCCC3)cc2[C@H]2[C@H](CCN2C(=O)C2CC2)[C@@H]1CO | -89 | x | n
C[C@H]1CN([C@@H](C)CO)C(=O)Cc2cc(N(C)C)ccc2O[C@H]1CN(C)C(=O)Nc1ccccc1 | n | n | n
Cc1noc(C)c1S(=O)(=O)Nc1ccc2c(c1)C(=O)N([C@H](C)CO)C[C@@H](C)[C@@H](CN(C)S(=O)(=O)c1ccccc1)O2 | n | n | x
CCC(=O)N1[C@H](CN(CC)C(=O)c2cccc(F)c2)[C@H](c2ccccc2)[C@@H]1CO | n | n | n
SMILES | Pf Dd2 inh | T cruzi growth | C diff growth
C[C@H]1CN([C@@H](C)CO)C(=O)Cc2cc(NS(=O)(=O)c3ccc(Cl)cc3)ccc2O[C@@H]1CN(C)S(=O)(=O)c1cn(C)cn1 | n | n | n
C[C@H](CO)N1C[C@H](C)[C@H](CN(C)C(=O)CN(C)C)Oc2cc(-c3ccc(C#N)cc3)ccc2S1(=O)=O | x | n | n
CCCC(=O)N1CC2(CN(C(C)=O)C2)c2c(n(C)c3cc(OC)ccc23)[C@@H]1CO | n | x | x
C[C@@H]1CN([C@@H](C)CO)C(=O)c2c(c3ccccc3n2C)-c2ccccc2CO[C@H]1CN(C)Cc1ccc(Oc2ccccc2)cc1 | n | x | n
COc1ccc2c3c(n(C)c2c1)[C@H](CO)N(C)CC31CN(C(=O)Nc2cccc(F)c2)C1 | n | x | n
C[C@H](CO)N1C[C@H](C)[C@H](CN(C)C(=O)Nc2ccc(C(F)(F)F)cc2)Oc2ccc(NC(=O)Nc3cccc4ccccc34)cc2C1=O | -83 | n | n
C[C@@H]1CCCCO[C@@H](CN(C)Cc2ccncc2)[C@@H](C)CN([C@@H](C)CO)C(=O)c2cc(NC(=O)CCCN(C)C)ccc2O1 | x | n | n
